Calls of active or inactive are those of the source. Rule for the calls: active = hit-call score of the fitted dose curve at least 0.9, where 1 is the maximum; inactive = score below 0.9.
Read-out: Peroxisomal acyl-coenzyme A oxidase 1 (ACOX1) gene, ACOX1 (gene 51)
Assay: LTEA_HepaRG_ACOX1: Life Technologies and Expression Analysis (LTEA) Assay for Peroxisomal acyl-coenzyme A oxidase 1 (ACOX1) gene using HepaRG (AID 2283467)
Conditions: mRNA level, 48 h; actives raise or lower the signal
Protocol: LTEA_HepaRG is a cell based, multiplexed-readout assay that uses HepaRG, a human liver cell line, with measurements taken at 48 hours after chemical dosing on a 96-well plate.LTEA_HepaRG_ACOX1 is one of 102 assay component(s) measured in the LTEA HepaRG cell culture assay. It is a marker of Steatosis.Data from the assay component LTEA_HepaRG_ACOX1 was analyzed into 1 endpoint. This assay endpoint, LTEA_HepaRG_ACOX1, was analyzed with bidirectional fitting relative to DMSO as the negative control and baseline of activity. Using a type of inducible reporter, measures of mRNA induction for gain or loss-of-signal activity can be used to understand regulation of transcription factor activity. To generalize the intended target to other relatable targets, this assay endpoint is annotated to the oxidase intended target family, where the subfamily is steatosis.
A total of 1060 chemcials from the ToxCast library were tested in eight-point concentration-response experiments. Cell culture and cytotoxicity assays were conducted at Thermo Fisher Scientific's Custom Services facility (Madison, WI). A single lot of human HepaRG cells (Thermo Fisher Scientific, Frederick, MD) was used for the cell culture experiments. 96-well format collagen type I coated plates of human HepaRG cells were prepared using established methods. Briefly, cryopreserved HepaRG cells were thawed, plated at a density of approximately 100,000 cells/well in HepaRG Thaw, Plate, and General Purpose media (HPRG770, Thermo Fisher Scientific), and incubated for 48 hours. 0.5% DMSO was selected as vehicle control to balance the requisite need of DMSO in HepaRG cultures to maintain differentiation (for example, baseline metabolism, proportions of hepatocytes vs. cholangiocytes), while enabling further hepatic receptor pathway activation (for example, PXR and CAR) in response to chemical exposure. 48 hours after plating, the culture medium was replaced with HepaRG Serum-Free Incudtion Media. Cells were exposed to each test chemical in duplicate and maintained in CO2 incubators for another 48 hours. Chemical plates were thawed to room temperature and 200x concentrations of treatment groups were prepared. 8-point conentration-reponse curves were made with the highest exposure at 100 uM, followed by half-log dilutions, all in 0.5% DMSO. Each test plate contained variouse controls, induction positive controls (1mM phenobarbital), cytotoxicity positive controls ([…] aflatoxin B1), vehicle controls (0.5% DMSO), and total lysis controls (0.5% DMSO). Cell morphology images were taken using an Essen IncuCyte FLR automated microscope, with six 96-well plates imaged in about 24 minutes. Images were captured and exported and JPEG files. Spent culture media was transfered to black-well plates for the LDH assay, and remaining media was sorted at -80 C for later use. Cells were treated with RLT buffer and frozen until shipped for gene expression analysis. Total RNA was isolated from the cell suspension in 75 uL of Buffer RLT (Qiagen, Germantown, MD 20874) by Quintiles/Expression Analysis (Durham, NC) using a custom isolation procedure. Total RNA from each plate well was transferred to a preamplification plate. Fluidigm's 96.96 Dynamic ArrayTM (Fluidigm, Amsterdam, the Netherlands) technology was used for gene expression analyses by quantitative reverse transcription polymerase chain reaction (qRT-PCR, performed by Quintiles/Expression Analysis, Durham, NC)89. Standard TaqManTM Assays (Applied Biosystems/ThermoFisher Scientific, Foster City, CA) were used to assess the expression of 93 genes selected based on their selectivity and sensitivity to important hepatic receptors known to be modulated by environmental chemicals; importance in human hepatocyte functionality; and hepatotoxicity. […]

| SMILES | outcome | AC50 |
| --- | --- | --- |
| c1ccc2c(c1)Cc1ccccc1-2 | inactive |  |
| CN(C)C=O | inactive |  |
| CCCOC(=O)c1ccc(O)cc1 | inactive |  |
| CCCCCCC(=O)O | inactive |  |
| CC1=C(/C=C/C(C)=C/C=C/C(C)=C/C(=O)O)C(C)(C)CCC1 | inactive |  |
| OCCC(F)(F)C(F)(F)C(F)(F)C(F)(F)C(F)(F)C(F)(F)F | inactive |  |
| OCCC(F)(F)C(F)(F)C(F)(F)C(F)(F)C(F)(F)C(F)(F)C(F)(F)C(F)(F)F | inactive |  |
| CCCCCCCCC(=O)O | inactive |  |
| N#C[C@@H]1CC(F)(F)CN1C(=O)CNC1CC2CCC(C1)N2c1ncccn1 (stereo not given in full) | inactive |  |
| CCCCCCCCCCCCc1ccccc1S(=O)(=O)O |  | 11.7 µM (active) |
| Cc1cc(CCN2CCN(c3nsc4ccccc34)CC2)cc2c1NC(=O)CC2(C)C |  | 75.2 µM (active) |
| CCCCOCCO | inactive |  |
| CC(C)(C)c1ccc(O)c(C(C)(C)C)c1 | inactive |  |
| Cc1oc(-c2ccccc2)nc1CCOc1ccc(C[C@H](Nc2ccccc2C(=O)c2ccccc2)C(=O)O)cc1 |  | 27.3 µM (active) |
| O=C(O)c1ccccc1C(c1ccc(O)cc1)c1ccc(O)cc1 | inactive |  |
| COCC(C)O (stereo not given) | inactive |  |
| Nc1cccc2c(N)cccc12 | inactive |  |
| OC1CCC(C2CCCCC2)CC1 (stereo not given) | inactive |  |
| CC(C)(C)CC(C)(C)c1ccc(O)c(-n2nc3ccccc3n2)c1 | inactive |  |
| ClC1=C(Cl)C(Cl)(Cl)C(Cl)=C1Cl | inactive |  |

| SMILES | outcome | AC50 |
| --- | --- | --- |
| C#C[C@]1(O)CC[C@H]2[C@@H]3CCC4=CC(=O)CC[C@@H]4[C@H]3CC[C@@]21C | inactive |  |
| CCc1nn(C2CCCCC2)c2cc(C3(C#N)CCC(C(=O)O)CC3)ccc12 (stereo not given) | inactive |  |
| CC(C)(C)c1cccc(C(C)(C)C)c1O | inactive |  |
| COCC(C)OCC(C)O (stereo not given) | inactive |  |
| CC(=O)CC(C)(C)O | inactive |  |
| CN1CCC[C@H]1c1cccnc1 |  | 12.6 µM (active) |
| CC(O)CO (stereo not given) | inactive |  |
| CC(=O)NC1(c2cccc(F)c2)CCN(CC[C@@]2(c3ccc(Cl)c(Cl)c3)CN(c3ccccc3)C(=O)CO2)CC1 | inactive |  |
| CN1CCN(c2ccccc2/C=C2\SCCN(c3ccc(Cl)c(Cl)c3)C2=O)CC1 | inactive |  |
| CCCOc1sc(C(=O)N2CCC(c3cc(CN)ccc3F)CC2)c(C)c1Br | inactive |  |
| c1ccc2c(c1)ccc1ccccc12 | inactive |  |
| CC[C@H](C)[C@@H](C(=O)O)n1sc2ccccc2c1=O | inactive |  |
| CCCCC(CC)COC(=O)CCCCC(=O)OCC(CC)CCCC (stereo not given) | inactive |  |
| CCCCCCCCCCCCN1CCCC1=O | inactive |  |
| Oc1cc2ccccc2c2ccccc12 | inactive |  |
| C[C@@H]1C[C@H]2[C@@H]3CCC4=CC(=O)C=C[C@]4(C)[C@@]3(F)[C@@H](O)C[C@]2(C)[C@@]1(O)C(=O)COP(=O)(O)O | inactive |  |
| O=c1c(-c2ccc(O)cc2)coc2cc(O)ccc12 | inactive |  |
| O=[N+]([O-])c1ccc(O)cc1 | inactive |  |
| CC#C[C@]1(O)CC[C@H]2[C@@H]3CCC4=CC(=O)CCC4=C3[C@@H](c3ccc(N(C)C)cc3)C[C@@]21C | inactive |  |
| CCC(=C(c1ccc(O)cc1)c1ccc(OCCN(C)C)cc1)c1ccccc1 | inactive |  |

— PubChem BioAssay (EPA / NIEHS)
